# Screening results as filed in PubChem BioAssay.
# The list is not random: actives were taken first. Their share in the collection is about 15%.
# Pf growth 48h: inhibits P. falciparum growth in the first generation, 48 h | Potency, µM (series often up to 28.7 µM), without a hit: at the highest dose activity change, negative = inhibition, hits mostly inhibitors | P. falciparum luciferase growth in erythrocytes, 48 h | 310,000 tested, 5.9% active | AID 504832; further: potency means the concentration at half of the fitted maximal effect; on the % scale 0 is the no-effect control and ±100 the full control effect
#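 Read-out is firefly luciferase luminescence from an integrated reporter in P. falciparum, so falling signal marks reduced parasite growth. Infected erythrocytes were at 2% hematocrit and 0.1% parasitemia (final) in Albumax-supplemented RPMI 1640.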
# HCMV inh: inhibitors of human cytomegalovirus. 410,000 tested, 4.5% active. HFF cells, HCMV-luciferase reporter, 72 h; active compounds read low. activity change, negative = inhibition, % at 57.5 µM; in the data active means activity change below about -60%; inconclusive means no clear call, values can overlap the other calls; inactive means above about -39%; further: on the % scale 0 is the no-effect control and ±100 the full control effect
#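 Compounds were evaluated in HFFs infected with an HCMV luciferase reporter virus (MOI 1 PFU/cell). Luciferase in lysates collected 72 h post infection served as the replication measure.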
# Pf growth 96h: inhibits malaria parasite growth, 96 h; P. falciparum luciferase reporter growth, 96 h; 320,000 tested, 6.9% active; Potency, µM (highest dose often 28.7 µM), for the others: at the highest dose activity change, negative = inhibition, actives largely listed as inhibitors; AID 504834; further: potency means the concentration at half of the fitted maximal effect; on the % scale 0 is the no-effect control and ±100 the full control effect
#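 Erythrocytes infected with luciferase-expressing P. falciparum were dispensed at 2% hematocrit and 0.05% parasitemia (final), then incubated with compounds 96 hours at 37 C in 5% CO2. Luminescence after detection reagent addition reported growth.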
# HCV inhibitor: blocks hepatitis C virus; Huh7.5.1 HCVcc-Cre infection, luciferase reporter, 44 h; Potency, µM (titrated, usually from 41.8 µM), for the others: at the top dose activity change, negative = inhibition, actives largely listed as inhibitors; 340,000 tested, 3.4% active; AID 651820; further: potency means the concentration at half of the fitted maximal effect; on the % scale 0 is the no-effect control and ±100 the full control effect
#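 Cells seeded at 1,000/well and cultured 4 h, then compounds added followed by HCVcc-Cre virus (~0.5 moi). After 44 h further culture, luciferase substrate was added, plates held 15 min at room temperature, and luminescence read for 15 sec.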
# SARS PLpro yeast: blocks SARS-CoV papain-like protease in a yeast assay | 330,000 tested, 0.19% active | Potency, µM (highest dose often 32.9 µM), without a hit: top-dose activity, positive = growth rescue, hits mostly activators | S. cerevisiae expressing SARS-CoV PLpro, growth rescue; calls by dose curve; further: potency means the concentration at half of the fitted maximal effect; 0% is about no effect; nearly all actives have a fitted effect of over 55% in size
# Sm TGR block: inhibitors of Schistosoma mansoni thioredoxin glutathione reductase; purified TGR, DTNB reduction, TNB absorbance 405 nm; AID 485364; Potency, µM (doses to about 114 µM), for inactives: at the top dose activity change, negative = inhibition, usual class: inhibitors; 360,000 tested, 3% active; further: potency means the concentration at half of the fitted maximal effect; on the % scale 0 is the no-effect control and ±100 the full control effect; nearly all actives have a fitted effect of over 60% in size
#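 TGR 20 nM + NADPH 100 uM (dispensed conc.), cpd preinc 15 min RT; start with NADPH (500 uM addition) then DTNB (15 mM addition). Kinetic TNB absorbance, 405 nm filter. Four-parameter Hill fit across titration.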
# Numbers without * were called inactive; ? = inconclusive; . = no result shown. Unless noted, the call rests on the fitted dose curve; in most records, active means well fitted curve in the direction sought with a large enough effect; inconclusive means small, poorly fitted or top-dose-only effect, or another doubt; inactive means no such curve, though single readings can be large; an effect the other way counts as inactive or inconclusive.
SMILES,Pf growth 48h,HCMV inh,Pf growth 96h,HCV inhibitor,SARS PLpro yeast,Sm TGR block
CCc1ncc(CN2CCC(C(=O)Nc3cccc(-c4cscn4)c3)CC2)cn1,-19%,11,?,?,15%,-22%
O=C(NCc1nc2ccccc2[nH]1)C1=C[C@@H](c2ccc3c(c2)OCO3)C[C@@H](OCc2ccc(CO)cc2)O1,9.3µM*,.,?,.,-3%,8%
CC1=C/C(=C(/c2ccc(O)c(C)c2)c2ccccc2S(=O)(=O)O)C=CC1=O,-1%,?,-10%,5%,2%,-25%
O=C(O)c1cc2nccc(-c3ccc(F)cc3)n2n1,11%,?,4%,1%,2%,-15%
Cc1ccc(/C=C(\C#N)C(=O)Nc2c(C)cccc2C)s1,.,-34,7.4µM*,-19%,-3%,-4%
CCc1nc(SCc2ccccc2C)n[nH]1,-18%,16,6.6µM*,7%,2%,9%
N#CC1=C(N)OC2=C(CN(Cc3ccccc3)C/C2=C\c2cccnc2)C1c1cccnc1 (stereo unspecified),?,-32,22%,3%,0%,22µM*
CCOC(=O)c1c(C)[nH]c(C(=O)CSc2nnc(C3CC3)n2N)c1C,0.33µM*,126,.,?,14%,-2%
COC(=O)C1CCN(C(=O)CSc2nnc(-c3ccccc3)o2)CC1,?,-29,?,10%,-3%,3%
COc1ccc([C@H]2CC(=O)C=C(c3cccc(Cl)c3O)C2)cc1OC,?,-2,9.3µM*,-24%,-2%,0%
CC(CCC(=O)Nc1nncs1)C(=O)O (stereo unspecified),-1%,72,12µM*,18%,-1%,7%
CCN(c1ccc(OC)cc1)c1ncnc2nc[nH]c12,-10%,-88*,?,-5%,3%,-9%
COc1cc(C2CC(=O)c3cnc(NC(=O)c4ccco4)nc3C2)cc(OC)c1OC (stereo unspecified),-2%,-3,38%,?,11%,-32%
COc1ccc(-n2c(SCC(=O)Nc3nccs3)nnc2-c2ccc(Cl)cc2)cc1,.,?,.,-6%,.,.
O=C(O)CCn1c(SCCOc2ccccc2)nc2ccccc21,17%,-16,12µM*,18%,1%,4%
CN(C(=O)c1cc(-c2ccc3c(c2)OCO3)on1)c1ccccc1,82%,15,-14%,-29%,-13%,-2%
CCC(=O)N1CCc2cc(Br)cc(S(=O)(=O)N3CCC(C(=O)Nc4ccccc4F)CC3)c21,.,-6,.,.,.,7%
C[C@@H](c1ccccc1)N1C[C@H](COCc2ccccc2)Oc2cc(N3CC[C@@H](O)C3)ccc2S1(=O)=O,.,-7,.,.,.,.
CC(=N)C1=C(O)CC(c2ccccc2)CC1=O (stereo unspecified),20%,-99*,8%,-5%,3%,7%
O=C1NC(=Nc2cccc(O)c2)S/C1=C\c1cccc([N+](=O)[O-])c1,-9%,-69*,?,36%,1%,10%
Cc1ccc(C)c(S(=O)(=O)N2CCCOC2CNC(=O)C(=O)NCCCn2ccnc2)c1 (stereo unspecified),-16%,-17,16%,22%,16%,4%
CC(C)S(=O)(=O)c1csc(NC(=O)Nc2ccc(Cl)cc2)c1,?,-38,10µM*,-14%,1%,0%
CCC(C)Sc1cccc(-c2nc3ccc(C)cn3c2NC2CCCCC2)c1 (stereo unspecified),8.3µM*,?,13µM*,-9%,-1%,-1%
Cc1ccc(OCC(=O)Nc2ccc3nc(SCCOc4ccccc4)sc3c2)cc1,.,-30,.,.,.,3%
COc1ccc(C2CC(c3cccs3)=NN2C(=S)Nc2ccccc2)cc1OC (stereo unspecified),6.6µM*,-32,9.3µM*,9%,-17%,-11%
CCN(CC)S(=O)(=O)c1cccc(NC(=O)CCNC(=O)NC23CC4CC(CC(C4)C2)C3)c1,?,.,?,?,1%,3%
CC(C)(C)OC(=O)N1CCC(c2c(C(=O)NCCN3CCC(Cc4ccccc4)CC3)cnn2-c2ccc(F)cc2)CC1,.,-106*,.,.,.,4%
Cc1ccc(NC(CNS(=O)(=O)c2ccc(Cl)cc2)c2ccccc2)cc1 (stereo unspecified),24%,-80*,?,?,-25%,-3%
